High-throughput results as filed in PubChem.
MITF act: increases MITF-driven TRPM1 promoter luciferase signal; SK-MEL-5 TRPM1-promoter luciferase, 24 h; % of positive control, neutral wells = 0; activation, % at 12.5 µM; 300,000 compounds, 0.75% hits;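 active means mean activation of at least 80% with every replicate also reaching 80%; inconclusive means mean reaches 80% but some replicate falls short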;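 further: 0% = neutral control wells and 100% = parthenolide positive control wells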
esBAF inh: inhibitors of esBAF chromatin remodeling in mouse ES cells; 350,000 compounds, 2% hits; AID 602393; Bmi1-luciferase knock-in reporter, 24 h; 100% = twice the neutral-well signal; reporter increase, % at 12.5 µM; in the data active means activation above about 40%; inconclusive means no clear call, values can overlap the other calls;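 further: 0% = median of the plate's neutral control wells and 100% = double that signal; a rise in the Bmi1 reporter signal indicates esBAF inhibition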
Wnt act: activates Wnt/beta-catenin signaling in a reporter cell assay; activator, plate reader; activation, % at 9.35 µM; 300,000 compounds, 1.2% hits; in the data active means activation above about 30%, passing the limit was not always enough; inconclusive means no clear call, values can overlap the other calls;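 further: 0% = neutral control wells and 100% = positive control wells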
C2C12 statin: suppression of simvastatin myotoxicity. C2C12 myotubes + simvastatin, ATP luminescence, 48 h; scaled: DMSO 0, geranylgeraniol control 100. rescue of ATP level, % at 7.49 µM. 330,000 compounds, 0.78% hits. AID 602340;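 active means mean ATP rescue above about 67%, or every replicate alone reaching that limit, limit read from the data, passing the limit was not always enough; inconclusive means no clear call, values can overlap the other calls; inactive means mean under the limit and some replicate under it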;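 further: myotubes were challenged with 10 µM simvastatin during compound exposure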
Rtt109 HAT inh: inhibitors of Candida albicans Rtt109/Vps75 histone acetyltransferase | purified Rtt109/Vps75, ThioGlo CoA-SH fluorescence, 4 h | AID 540336 | 330,000 compounds, 0.16% hits | Q5AAJ8 | inhibition, % at 34.9 µM;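 active means inhibition of at least 50% in every replicate; inconclusive means best replicate reaches 50% inhibition but some replicates fall short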
Target sequence (Q5AAJ8 whole entry, looked up): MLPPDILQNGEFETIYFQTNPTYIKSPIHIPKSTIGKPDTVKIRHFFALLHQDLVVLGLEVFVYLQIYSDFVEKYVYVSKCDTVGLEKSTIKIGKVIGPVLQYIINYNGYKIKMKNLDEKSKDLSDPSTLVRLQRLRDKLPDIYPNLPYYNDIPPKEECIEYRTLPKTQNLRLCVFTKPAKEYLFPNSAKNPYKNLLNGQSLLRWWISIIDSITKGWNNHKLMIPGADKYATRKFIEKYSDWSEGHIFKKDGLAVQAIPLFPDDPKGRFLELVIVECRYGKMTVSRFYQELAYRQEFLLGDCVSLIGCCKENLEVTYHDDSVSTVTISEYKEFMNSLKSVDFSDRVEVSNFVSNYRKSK
esBAF Ring1 qPCR: confirmation of esBAF inhibitors: Ring1 de-repression in mouse ESCs; AID 743176; mouse ESC E14, Ring1 mRNA RT-qPCR fold change; 550 tested, under 10 active; shares compounds with esBAF inh; fold change at 33 µM;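 active means Ring1 gene expression raised more than 2-fold over untreated cells in both replicates at either tested dose; inconclusive means only one replicate above 2-fold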;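 further: Ring1 transcript normalised to actin housekeeping signal by TaqMan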
Fgf4 repress: confirmation of esBAF inhibitors: Fgf4 repression in mouse ESCs | shares compounds with esBAF inh | mouse ESC E14, Fgf4 mRNA qPCR fold change; stronger effect = lower value | Fgf4 expression fold change at 33 µM | 550 compounds, 4% hits | AID 743177;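 active means Fgf4 expression under 0.8 fold of control in both repeat measurements at one or both tested doses; inconclusive means under 0.8 fold in just a single repeat measurement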;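 further: Fgf4 transcript normalised to actin in duplex TaqMan qPCR; cells exposed to compound for 24 h before lysis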
esBAF Bmi1 qPCR: de-represses Bmi1 in mouse ESCs, confirming esBAF inhibition. shares compounds with esBAF inh. mouse ESE14 ES cells, Bmi1 mRNA qPCR fold; stronger effect = higher value. fold change at 33 µM. 550 tested, under 10 active;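 active means Bmi1 expression fold change above 6 at either tested concentration, seen in replicate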
A549 cytotox: kills or reduces viability of A549 cells | shares compounds with esBAF inh | A549 cytotoxicity, plate reader | cell viability change % (negative = cytotoxic), % at 25 µM, hits read low | 550 tested, under 10 active; call rule not given here
HepG2 cytotox SP: cytotoxicity in HepG2 cells | plate reader; stronger effect = lower value | shares compounds with esBAF inh | activity change, negative = inhibition, % at 25 µM | 550 compounds, 4% hits; in the data active means activity change below about -50%
HEK293 tox SP: cytotoxicity in HEK293 cells; activity change, negative = inhibition, % at 25 µM, hits read low; plate reader; 550 compounds, 3% hits; shares compounds with esBAF inh; AID 743190; in the data active means activity change below about -38%, passing the limit was not always enough
Numbers without * were called inactive; ? = inconclusive; nt = no result shown. The list is not random: actives were taken first. Their share in the collection is about 3.1%.

SMILES	MITF act	esBAF inh	Wnt act	C2C12 statin	Rtt109 HAT inh	esBAF Ring1 qPCR	Fgf4 repress	esBAF Bmi1 qPCR	A549 cytotox	HepG2 cytotox SP	HEK293 tox SP
O=C(NC1CCCCC1)c1ccc(-c2ccccc2)cc1	68	70*	22	-13	0	1.4	0.99	1.5	-3	-34	-6
COC(=O)CN(C)C(=O)c1ccc2nc(Cc3cccc(Cl)c3)oc2c1	107*	66*	23	-2	-12	1.2	1	1.3	-18	-20	-14
COCCn1c(C)cc(C(=O)CSc2nc3ccccc3s2)c1C	-8	-52	-2	-34	-4	nt	nt	nt	nt	nt	nt
Cc1cc(=O)oc2c(C)c(OC(C)C(=O)NCC3CCC(C(=O)O)CC3)ccc12 (stereo not given)	-2	-7	-1	3	6	nt	nt	nt	nt	nt	nt
COc1cccc(-c2nc(-c3ccc(NC(=O)c4cccs4)cc3)no2)c1	52	62*	nt	-7	-5	1.1	0.86	1.5	-15	-6	-18
CC(=O)N(C)C[C@@H]1Oc2ncc(C#C[C@@H](C)O)cc2C(=O)N([C@H](C)CO)C[C@H]1C	nt	8	nt	3	nt	nt	nt	nt	nt	nt	nt
CC(NC(=O)c1cc(COc2ccc(-n3cncn3)cc2)on1)c1ccc(F)cc1 (stereo not given)	nt	59*	16	2	nt	1.1	?	1.5	-12	45	13
Cc1cc(C)cc(OCC(=O)O/N=C(\N)c2ccccn2)c1	25	?	nt	4	-6	nt	nt	nt	nt	nt	nt
Cc1ccccc1-c1nnc(-c2cccc3ccccc23)o1	27	71*	55*	-1	5	0.95	0.96	1.7	-7	37	-16
Nc1nc(-c2cccc(F)c2)cs1	47	57*	?	-1	-6	1.2	?	1.6	0	-4	6
O=C(O)c1ccc(N/N=C/c2cccc3nccnc23)cc1	49	65*	23	-32	15	1.2	0.85	1.8	-13	-29	6
C/C=C/c1ccc2c(c1)O[C@@H](CN(C)C(=O)NC(C)C)[C@@H](C)CN([C@@H](C)CO)S2(=O)=O	nt	1	nt	12	nt	nt	nt	nt	nt	nt	nt
O=c1c(-c2nc3ccccc3s2)cccn1Cc1ccc(Cl)cc1	nt	67*	23	13	3	1	0.98	1.4	-10	3	-16
C[C@@H]1CN([C@@H](C)CO)C(=O)c2cc(C#Cc3cccnc3)cnc2O[C@@H]1CN(C)C(=O)CN(C)C	nt	-1	nt	14	nt	nt	nt	nt	nt	nt	nt
COc1ccc2c(c1OC)C(=O)N1c3ccccc3SC21 (stereo not given)	42	78*	nt	-10	-3	1	0.98	1.4	9	-24	-4
O=C(O)c1ccc(O)c2ncccc12	nt	71*	-2	13	nt	0.99	0.93	1.5	-13	-22	-23
Cc1noc(C)c1S(=O)(=O)N(C)C[C@H]1OCCCC[C@H](C)Oc2ccc(NS(=O)(=O)c3ccc(Cl)cc3)cc2C(=O)N([C@H](C)CO)C[C@@H]1C	nt	2	nt	nt	nt	nt	nt	nt	nt	nt	nt
Clc1ccc(-c2nc(Cc3ccccc3)no2)cc1	106*	70*	nt	-4	3	1.1	0.93	1.2	-16	-13	-13
Nc1c(Cl)cc(N=Nc2ccccc2)cc1Cl	8	58*	2	15	6	1	1	1.5	-3	-91*	-7
CC(C)NC(=O)N(C)C[C@@H]1Oc2ccc(NC(=O)Nc3ccccc3)cc2C(=O)N([C@H](C)CO)C[C@@H]1C	nt	-1	nt	-7	nt	nt	nt	nt	nt	nt	nt
